The values that follow come from PubChem BioAssay (NCATS).

For test [1] the following is noted: Ebola virus entry assay, green fluorescence channel.
For test [2] the following is noted: Ebola virus entry assay, blue channel fluorescence.
The conditions of test [3]: Ebola virus entry assay, green fluorescence channel. The source holds these as a separate data set.
For test [4] the following is noted: Ebola virus entry assay, ratio channel readout.
The conditions of test [5]: Ebola virus entry assay, blue channel fluorescence. The source holds these as a separate data set.
For test [6] the following is noted: Ebola virus entry assay, ratio channel.
For test [7] the following is noted: Ebola virus entry assay, reporter ratio channel; AC50: Channel type: primary unless noted; outcome: Channel type: primary unless noted.
For test [8] the following is noted: Ebola virus entry assay, green channel fluorescence.
The conditions of test [9]: Ebola virus entry assay, blue channel fluorescence. This is another data set of the same source.
The conditions of test [10]: Ebola virus entry assay, blue channel (ratio component).

Values joined by “and” are separate entries in the source; they are usually repeats but may differ in a detail not shown here. Equal values may be shown once. A number with no mark means an inactive call. For some of these results: Results with a measured potency or affinity are listed apart. More than one record can exist for a structure, and the calls need not agree. Active and inactive are the calls of the source.
Throughout, for efficacy: 0% is about no effect.

As for `Cc1ccc(NC(=O)c2ccc(CN3CCN(C)CC3)cc2)cc1Nc1nccc(-c2cccnc2)n1`, in [1], the efficacy is 71.5%. The compound was classed as inactive in test [2], in [3] and in [4]. Moreover, the AC50 in test [5] is 22.4 µM (active); in test [6], 12.6 µM (active); in test [7], 12.6 µM (active).
Turning to `CS(=O)(=O)CCNCc1ccc(-c2ccc3ncnc(Nc4ccc(OCc5cccc(F)c5)c(Cl)c4)c3c2)o1`, in [1], the efficacy was 108%. Besides, the call in test [2], in test [3] and in test [4] was inactive. Further, the AC50 in test [5] is 3.55 µM (active); in [6] it was 3.98 µM (active); in [7], 3.98 µM (active).
For the compound `CCCSc1ccc2nc(NC(=O)OC)[nH]c2c1`, the efficacy in [1] is 60.2%. The result in test [2], in test [3] and in test [4] was inactive. The AC50 in [5] is 3.16 µM (active); in test [6], 3.98 µM (active). The outcome in test [7] is “inactive [Channel type: confirmation]”.
Regarding `COc1cc2nc(N3CCN(C(=O)c4ccco4)CC3)nc(N)c2cc1OC`, in test [1], the efficacy is 75.4%. Further, the outcome in [2], in test [3] and in test [4] was inactive. Also, the results for the AC50 in test [5], in test [6] and in [7] were 15.8 µM (active), 12.6 µM (active) and 12.6 µM (active), respectively.
For `COC(=O)[C@H]1[C@H]2C[C@@H]3c4[nH]c5cc(OC)ccc5c4CCN3C[C@H]2C[C@@H](OC(=O)c2cc(OC)c(OC)c(OC)c2)[C@@H]1OC`, the efficacy in [1] was 32.6%. Moreover, the compound was called inactive in test [2], in [3] and in test [4]. In addition, the AC50 in test [5] is 31.6 µM (active); in test [6], 25.1 µM (active); in [7] it was 25.1 µM (active).
On to `COc1cc2c(cc1OC)C(=O)C(CC1CCN(Cc3ccccc3)CC1)C2` (stereo unspecified), for which the efficacy in [1] is 108%. Further, the call in [2], in test [3] and in test [4] was inactive. The half-maximal activity concentration (AC50) in test [5] was 35.5 µM (active); in [6] it was 22.4 µM (active); in test [7], 22.4 µM (active).
For `CC[C@]1(O)C[C@@H]2CN(CCc3c([nH]c4ccccc34)[C@@](C(=O)OC)(c3cc4c(cc3OC)N(C)[C@H]3[C@@](O)(C(=O)OC)[C@H](OC(C)=O)[C@]5(CC)C=CCN6CC[C@]43[C@@H]65)C2)C1`, the efficacy in test [1] was -50.1% and 54.6%. In addition, the AC50 in [2] is 0.0009 µM (active); in [5], 0.794 µM (active); in test [6], 1 µM (active) and 891 nM (active); in test [7], 1 µM (active) and 891 nM (active). The call in [3] and in [4] was inactive.
As for `CO/N=C(\C(=O)N[C@@H]1C(=O)N2C(C(=O)O)=C(CSc3nc(=O)c(O)nn3C)CS[C@H]12)c1csc(N)n1`, in test [1], the efficacy is 11.1%. Also, the compound was classed as inactive in test [2], in test [3], in test [4], in [5], in test [8] and in [9]. Moreover, the result in [7] and in test [10] was inactive.
`C[N+]1(C)CCC(OC(=O)C(O)(c2ccccc2)C2CCCC2)C1` (stereo unspecified): the efficacy in [1] is 28.8%. The result in [2], in test [3], in test [4], in test [5], in test [8] and in [9] was inactive. The result in test [7] and in test [10] was inactive.
As for `Cc1ccnc2c1NC(=O)c1cccnc1N2C1CC1`, the efficacy in [1] is 25.7%. For the same compound, the compound was called inactive in test [2], in [3], in test [4], in test [5], in test [8] and in [9]. For the same compound, the result in [7] and in test [10] was inactive.
On to `CN(C)CCC=C1c2ccccc2CCc2ccccc21`, for which the efficacy in test [1] is 121%. Further, the AC50 is 11.2 µM (active) in test [2], 8.91 µM (active) in [5], 7.94 µM (active) in test [6] and 7.94 µM (active) in [7]. Further, the call in [3] and in [4] was inactive.
`CC/C(=C(\c1ccccc1)c1ccc(OCCN(C)C)cc1)c1ccccc1`: the efficacy in [1] was -205%. Besides, the concentration at half-maximal activity (AC50) in test [2] is 1.12 µM (active); in test [4], 1.26 µM (active); in test [5], 1.41 µM (active); in test [6], 1.12 µM (active); in test [7], 1.12 µM (active). For the same compound, the compound was called inactive in test [3]. The outcome in [7] was “inactive [Channel type: confirmation]”.
As for `CC(CN1c2ccccc2Sc2ccccc21)N(C)C` (stereo unspecified), the efficacy in test [1] is 81.3%. For the same compound, the compound was called inactive in [2], in test [3] and in test [4]. The AC50 in [5] was 39.8 µM (active); in [6], 31.6 µM (active); in test [7], 31.6 µM (active).
For `CC[C@@]1(c2ccccc2)NC(=O)N(C)C1=O`, the efficacy in [1] was -26.5%. Further, the compound was classed as inactive in [2], in test [3], in [4], in test [5], in [8] and in test [9]. Further, the outcome in test [7] and in test [10] was inactive.
For the compound `CN(C)CCC[C@@]1(c2ccc(F)cc2)OCc2cc(C#N)ccc21`, the efficacy in test [1] was 55%. The result in test [2], in [3], in [4] and in [6] was inactive. Further, the AC50 in test [5] and in [7] was 39.8 µM (active) throughout.
With `CCCCc1oc2ccc(NS(C)(=O)=O)cc2c1C(=O)c1ccc(OCCCN(CCCC)CCCC)cc1`, the efficacy in test [1] is -249%. Further, the figures for the AC50 in test [2], in [5] and in test [6] were 7.08 µM (active), 0.891 µM (active) and 0.891 µM (active), respectively. The compound was called inactive in test [3] and in [4]. In test [7], the outcome is “inactive [Channel type: confirmation]”.

The AC50 is the midpoint of the concentration-response curve, whichever way the signal moves.
